# Results filed as inconclusive are left out. Where a call stands in place of a potency, no number is given. The source made the active and inactive calls. Calls come from the whole dose curve; as a rule, active = well fitted curve in the direction sought with a large enough effect; inconclusive = small, poorly fitted or top-dose-only effect, or another doubt; inactive = no such curve, though single readings can be large; an effect the other way counts as inactive or inconclusive.
# Key:
# [1] = qHTS for compounds that reverse cellular toxicity of Amyloid beta (A-beta) peptide in yeast: LOPAC Validation Assay (AID 720559)
# How it was run: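 Medium dispensed, compounds pinned, A-beta yeast suspension added; plates held at 30 C for 48 hr; absorbance measured at 600 nm to gauge growth; values scaled between DMSO and FeCl3/clioquinol (equimolar) controls.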
# [2] = qHTS for Activators of Parkin Expression: LOPAC Validation Assay (NLuc Reporter) (AID 720572)
# How it was run: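 Compound effects on Parkin promoter activity were measured as NanoLuc luminescence after 24 h at 37 C. The neuronal reporter line also carried FLuc, which was read first. LOPAC compounds were tested at 7 concentrations, with normalization to DMSO (0%) and positive control (100%).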
# [3] = qHTS for Activators of Parkin Expression: LOPAC Validation Assay (FLuc Reporter) (AID 720573)
# How it was run: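 Cells seeded, 24 h; compounds pinned, 7-pt dose response; 24 h at 37 C/5% CO2; volume reduced; FLuc reagent 10 min RT; luminescence read. Normalization: DMSO = 0, positive control = 100%.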
Structure (SMILES),outcome [1],Potency [2],Potency [3]
C[C@]12C=CC(=O)C=C1CC[C@@H]1C2=CC[C@]2(C)[C@@H](C(=O)CN3CCN(c4cc(N5CCCC5)nc(N5CCCC5)n4)CC3)CC[C@@H]12,inactive,inactive,inactive
Nc1ncnc2c1nc(Sc1ccc(Cl)cc1)n2[C@H]1OC2COP(=O)(O)O[C@@H]2C1O (stereo not given in full),inactive,inactive,inactive
Oc1cc(O)c2c(c1)O[C@H](c1ccc(O)c(O)c1)[C@@H](O)C2,inactive,inactive,inactive
O=C(O)CCC/C=C\C[C@@H]1[C@@H](/C=C/[C@H](O)C2Cc3ccccc3C2)[C@@H](F)C[C@@H]1O,inactive,–,inactive
NCC(O)C1CCCCCCC1 (stereo not given),inactive,inactive,inactive
N=C(N)c1ccccc1,inactive,inactive,inactive
COC(=O)C(C)(N)Cc1ccc(O)cc1 (stereo not given),inactive,inactive,inactive
CCCCCCC(=O)OC1CC(C)(C)NC(C)(C)C1,inactive,inactive,inactive
N#C/C(=C\c1ccc(O)c(O)c1)C(=O)NCCc1ccccc1,inactive,inactive,inactive
Cc1ccccc1/C=C/C1=NCCN1,inactive,inactive,inactive
COc1ccc2c(c1)c(CC(=O)O)c(C)n2Cc1ccc(Cl)cc1,inactive,–,inactive
CC(C)C[C@H](NC(=O)[C@H](O)[C@H](N)Cc1ccccc1)C(=O)O,inactive,inactive,inactive
C#CC(N)CCC(=O)O (stereo not given),inactive,inactive,inactive
COc1ccc(C(=O)NCc2cccnc2)cc1C(=O)NCc1cccnc1,inactive,inactive,inactive
